Experimental data reported in the supplement of paper PMC6555819.

Tests used:
Assay in all cases: PBM binding z-score (relative to random genomic background probes); higher = stronger binding; sequences stand for … in GC…GCGATTGACAGCGTAGAATGAAGG
[1] = system: PPARg:RXRa DBDmut IVT, anti-RXR (DBD mutation: RXRa K156A/R161A, NR concentration 270 nM, RXRa partner concentration 90 nM)
In short: (§1)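 Custom Agilent 4×180K protein-binding microarrays carried double-stranded probes. Their 34-nt variable regions held direct-repeat seeds, single-nucleotide variants, half-site ablations and random human genomic background sequences. Arrays were incubated 1 h with ligand-free nuclear receptor dimers in PBS pH 7.4, 2% milk, 0.02% Triton X-100, 1 mM DTT, 0.2 mg/mL BSA and 0.4 mg/ml salmon testes DNA. Antibodies against each partner (one per run) detected binding, and scanned fluorescence was regression-normalized. Binding z-scores use random background probes as reference.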

[2] = system: PPARg:RXRa IVT, anti-PPARg (NR concentration 270 nM, RXRa partner concentration 90 nM)
In short: as §1

[3] = system: PPARg DBDmut:RXRa IVT, anti-PPARg (DBD mutation: PPARg1 K132A/R137A, NR concentration 270 nM, RXRa partner concentration 90 nM)
In short: as §1

[4] = system: PPARg DBDmut IVT, anti-PPARg (DBD mutation: PPARg1 K132A/R137A, NR concentration 270 nM)
In short: as §1

[5] = system: PPARg homodimer (NR concentration 180 nM)
In short: as §1

[6] = system: PXR:RXRa (NR concentration 270 nM, RXRa partner concentration 90 nM)
In short: as §1

[7] = system: PXR homodimer (NR concentration 270 nM)
In short: as §1

[8] = system: RARa:RXR (NR concentration 270 nM, RXRa partner concentration 90 nM)
In short: as §1

[9] = system: RARa homodimer (NR concentration 270 nM)
In short: as §1

[10] = system: RARb:RXRa (NR concentration 270 nM, RXRa partner concentration 90 nM)
In short: as §1

[11] = system: RARb homodimer (NR concentration 270 nM)
In short: as §1

[12] = system: RARg:RXRa (NR concentration 270 nM, RXRa partner concentration 90 nM)
In short: as §1

[13] = system: RARg homodimer (NR concentration 270 nM)
In short: as §1

[14] = system: RXRa DBDmut IVT, anti-RXR (DBD mutation: RXRa K156A/R161A, NR concentration 90 nM)
In short: as §1

[15] = system: RXRa homodimer (NR concentration 180 nM)
In short: as §1

[16] = system: THRa:RXRa (NR concentration 90 nM, RXRa partner concentration 90 nM)
In short: as §1

[17] = system: THRa homodimer (NR concentration 90 nM)
In short: as §1

[18] = system: VDR homodimer (NR concentration 270 nM)
In short: as §1

Sequence	PBM binding z-score [1]	PBM binding z-score [2]	PBM binding z-score [3]	PBM binding z-score [4]	PBM binding z-score [5]	PBM binding z-score [6]	PBM binding z-score [7]	PBM binding z-score [8]	PBM binding z-score [9]	PBM binding z-score [10]	PBM binding z-score [11]	PBM binding z-score [12]	PBM binding z-score [13]	PBM binding z-score [14]	PBM binding z-score [15]	PBM binding z-score [16]	PBM binding z-score [17]	PBM binding z-score [18]
TGAATGAGGTTAAAGATCAGAGAACGTGGCGTCG	1.89	3.53	1.38	0.333	0.79	2	0.0576	3.32	0.124	1.98	0.55	2.23	1.36	1.15	3.86	2.28	0.132	0.373
CGAACTAGGTCACGAAAGGTCAAAGTCGAATGAC	8.45	8.7	0.767	1.32	5.63	7.14	3.35	7.72	2.82	5.68	6.05	7.91	8.67	2.37	8.55	5.01	2.52	3.39
TCTCGGAGGACACGAAGGTTAGAGCTTTCCAGAG	0.921	0.171	-0.626	-1.17	-0.693	0.0364	-0.704	0.0543	-1.13	1.88	1.26	0.969	1.89	0.169	0.126	1.59	0.277	-0.226
ATCTCTAGGTAAAGATAATTCAGTGAATGCAAAT	2.32	1.93	1.06	1.29	0.141	0.14	0.504	0.441	1.38	-0.0226	-0.268	0.658	0.648	0.0492	0.365	0.654	0.0536	-0.00622
CGTCCAAGGTCAATGCTAGGTCAGTGACAGCATT	3.59	4.07	0.933	0.0917	5.74	4.98	1.04	6.17	2.41	5.26	4.95	7.61	6.78	3.65	5.25	4.63	2.99	2.97
TCGAGAAGGTTACCAATGGGGCATTCAGCTTTCT	1.39	0.663	-1.15	-0.173	0.132	0.773	-1	1.49	-0.803	2.26	1.48	3.02	1.19	0.529	1.86	0.779	-0.839	-0.528
CCAACTAGGTCACGAAAGGTCAAAGTCGAATGAC	8.35	8.54	1.23	0.869	6.09	7.02	3.52	7.39	3.62	5.63	6.02	8.03	8.57	2.76	8.76	5.44	2.87	3.88
TTACCAAGGTGATAGGTCGTTGATGCACGCCTTG	1.07	2.82	0.428	0.413	1.26	0.611	-0.14	1.36	-0.163	1.07	0.852	0.727	0.286	-0.12	1.51	1.25	0.482	0.256
TGTCAAAGTTAAAAGGTAACGTAAGTATCCACAC	-0.253	2.08	1.24	0.84	0.261	0.715	0.361	1.23	0.69	1.33	0.641	1.31	1.09	-0.392	1.22	1.72	-0.237	-0.239
ATCTCTAGGTAAAAGCTCAGTGAATCCCGAGGAT	2.43	1.66	0.208	0.808	-0.0545	-0.626	-0.475	-0.548	0.418	-0.0301	-0.335	-0.0468	0.135	-0.625	-0.149	0.0962	-0.296	-0.497
CAAACTATGTCAAGGTCAAAGTCGGTTTGTGCCA	5.27	4.71	0.328	0.339	2.4	5	3.33	4.46	1.69	4.25	4.39	4.59	4.75	2.54	4.98	4.03	3.78	4.25
ATACCAAGGTGATCGTGAGGTCGTGGATACTAAC	0.55	1.38	0.414	0.297	1.2	2.53	0.492	3.03	0.48	1.65	1.77	2.71	0.919	0.217	2.04	3.62	2.99	1.78
ACTAGCAGCCCAAGGGTCACTCAAGATTAGTCCG	-0.509	1.13	-0.437	-0.614	1.34	2.97	0.208	3.58	0.48	3.27	3.74	3.55	3.23	0.283	3.67	2.45	0.307	0.863
CGAACTAGGTAATCCAGGACAGTGAATACATTGA	5.67	4.69	0.81	0.796	0.0161	-0.34	-0.311	-0.156	0.04	0.0507	-0.194	0.0775	0.29	0.502	-0.0168	1.85	0.946	-0.254
AACTCTAGGTAAGACTCAGTTCAGTGAAGAACGC	1.6	0.848	0.278	-0.04	0.345	0.534	0.651	0.155	0.797	0.272	0.462	-0.177	0.0668	0.487	-0.128	0.636	0.228	1.15
ACTATTAGGTGAGACGAGGGCAACCGATAGGTTG	4.85	3.95	1.23	0.854	1.46	2.81	0.453	1.39	0.564	1.64	1.7	1.03	1.43	0.288	0.97	3.84	0.802	1.07

Sequence	PBM binding z-score [1]	PBM binding z-score [2]	PBM binding z-score [3]	PBM binding z-score [4]	PBM binding z-score [5]	PBM binding z-score [6]	PBM binding z-score [7]	PBM binding z-score [8]	PBM binding z-score [9]	PBM binding z-score [10]	PBM binding z-score [11]	PBM binding z-score [12]	PBM binding z-score [13]	PBM binding z-score [14]	PBM binding z-score [15]	PBM binding z-score [16]	PBM binding z-score [17]	PBM binding z-score [18]
TTACCAAGGTGAAGGTCGTTGACCCCTCTGTAGA	1.51	3.73	-0.0772	-0.567	2.99	4.73	0.313	5.73	0.145	2.87	3.35	3.33	2.12	0.133	4.95	3.6	1.43	1.51
ACTAGCAGGCCAAGTTTGGGTCACACAAACAAAG	0.756	1.65	0.166	-0.339	0.789	1.07	-0.0733	1.95	-0.318	1.91	2.17	2.66	1.73	-0.304	1.44	2.67	1.04	0.103
AGTCAAAGTTCATCTATGTAACGTAAGATATGCT	0.144	2.33	0.955	1.14	3.7	5.09	5.26	3.82	1.52	4.89	3.77	5.2	6.01	4.69	4.74	1.92	-0.492	4.62
GGAACGAGGGCAAGTTGAGAGCAGAGTTTGATGG	3.69	2.7	0.19	-0.541	0.391	0.927	0.275	0.482	-0.172	2.74	1.58	1.77	2.21	2.26	0.94	1.45	0.0177	1.66
ATCTCTAGGTAACAAGTACAGTGAAAGAGAGGAC	2.78	2.91	1.63	0.83	0.76	0.221	0.657	0.485	1.28	0.624	0.631	0.905	0.824	-0.118	0.349	1.12	0.739	0.41
CGTCCAATGTCAGCAGGTCAGTGAAAGCGACGTG	0.4	0.811	-0.067	-0.189	1.33	0.416	-0.258	1.17	0.0652	2.6	2.76	2.04	2.59	0.442	0.9	1.31	0.239	0.584
GATACAGGGCCAAGGCCAGAGTACGCGTATTGAT	-0.255	-0.178	-0.899	-1.53	-0.373	-0.55	-0.406	-0.762	-0.587	0.946	0.738	0.109	0.599	-0.254	0.197	-0.171	-0.281	-0.147
CCCAGTAGGTTATGGGGCATTCAGGCAACGGTGA	3.64	4.66	-0.461	-0.268	0.645	-0.0768	-0.414	0.112	-0.0462	0.967	0.987	0.653	0.48	-1.2	0.869	0.512	-0.000965	0.0729
CGAACTAGGTCATCCAGCACAGTGAATACATTGA	8.26	8.11	2.99	2.39	1.64	1.47	0.241	2.25	0.526	3.71	2.79	4	4.55	2.13	2.92	2.85	1.13	1.16
ATATGTAGGTTAAGGGTCATTGAGGTTGGTTCGC	7.14	7.77	2.89	2.08	3.71	5.1	4.17	5.84	2.44	3.7	4.17	4.87	3.36	1.89	6.28	3.55	2.06	4.8
CGTCCAAGGTCATAGTAGGTCAGTGAAGACAGAT	4.15	5.33	1.45	-0.159	2.97	5.67	2.73	5.14	1.92	5.12	4.63	6.11	6.44	4.14	6.11	4.94	2.97	3.93
CAAACTAGGTCAAGAGGTCAACGTCCGCTTCCCG	8.45	8.58	3.13	2.14	8.6	6.18	1.76	7.72	4.74	5.47	5.63	7.92	7.74	2.76	7.68	4.5	2.96	3.84
ACTTACGGGTCAACGAGTTTATAGCACGCGTATA	3.67	3.98	1.94	1.27	1.4	5.9	9.25	4.24	0.513	4.14	3.4	5.13	5.14	3.3	5.62	3	0.511	6.13
GCAAATAGGTAATACAAGGTGAAAGTCCGATTGT	3.46	2.55	0.642	0.68	0.192	0.778	0.202	1.44	0.308	0.635	0.898	0.546	0.597	0.463	0.951	4.22	0.778	-0.442
ACTATTAGTTGACTGAGGGCAACCGATACGACGC	0.524	0.702	1.12	0.733	0.7	1.06	1.3	0.779	0.713	1.41	1.72	0.837	1.38	1	0.572	1.91	1.06	1.71
